Laboratory results reported in PMC4336329 (PLoS ONE, 2015).
Screen size: about 310,000 compounds; about 14,000 (4.5%) showed an effect of 50% or more. The effect is printed as a negative number. The full list was thinned out, with strong results kept by preference.
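Also: peak tail current of the secondary pulse compared with the same well before compound.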

The molecules below were run against human ether-à-go-go-related gene (hERG) potassium channel (human, UniProt Q12809) (assay: primary screen, population patch clamp on CHO cells stably expressing hERG; higher = less effect of the substance).
Sequence of human ether-à-go-go-related gene (hERG) potassium channel (Q12809 whole entry, looked up): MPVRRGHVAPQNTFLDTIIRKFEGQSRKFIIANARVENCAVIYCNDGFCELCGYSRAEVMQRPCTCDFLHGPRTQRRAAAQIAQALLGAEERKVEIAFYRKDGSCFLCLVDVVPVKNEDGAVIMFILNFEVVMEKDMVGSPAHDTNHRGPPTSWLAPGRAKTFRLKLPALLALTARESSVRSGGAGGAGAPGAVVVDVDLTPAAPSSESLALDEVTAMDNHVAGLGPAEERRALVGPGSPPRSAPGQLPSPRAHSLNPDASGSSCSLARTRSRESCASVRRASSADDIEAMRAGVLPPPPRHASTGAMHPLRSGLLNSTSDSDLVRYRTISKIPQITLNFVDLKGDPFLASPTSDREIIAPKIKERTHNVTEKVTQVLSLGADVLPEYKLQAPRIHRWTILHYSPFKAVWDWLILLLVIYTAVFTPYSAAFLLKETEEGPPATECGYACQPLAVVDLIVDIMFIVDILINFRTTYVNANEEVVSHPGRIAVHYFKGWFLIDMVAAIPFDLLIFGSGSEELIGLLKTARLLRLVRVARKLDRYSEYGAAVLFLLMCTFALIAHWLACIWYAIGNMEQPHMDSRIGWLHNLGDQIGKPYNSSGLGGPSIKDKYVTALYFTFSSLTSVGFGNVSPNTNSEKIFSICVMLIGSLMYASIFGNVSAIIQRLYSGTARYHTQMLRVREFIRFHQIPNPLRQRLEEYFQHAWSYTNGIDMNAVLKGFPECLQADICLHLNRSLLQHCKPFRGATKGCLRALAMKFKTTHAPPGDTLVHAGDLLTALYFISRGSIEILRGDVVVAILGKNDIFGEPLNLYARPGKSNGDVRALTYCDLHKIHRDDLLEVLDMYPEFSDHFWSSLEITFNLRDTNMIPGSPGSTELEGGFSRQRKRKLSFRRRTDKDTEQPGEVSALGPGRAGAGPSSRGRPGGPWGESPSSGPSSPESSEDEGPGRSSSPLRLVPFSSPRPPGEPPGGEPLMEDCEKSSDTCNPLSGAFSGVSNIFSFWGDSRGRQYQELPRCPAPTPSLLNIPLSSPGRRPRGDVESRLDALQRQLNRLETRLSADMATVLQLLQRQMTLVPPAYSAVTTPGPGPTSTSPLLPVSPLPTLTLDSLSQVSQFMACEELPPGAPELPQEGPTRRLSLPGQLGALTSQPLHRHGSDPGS
With `O=C(c1cc(COc2ccc(F)cc2Cl)on1)N1CCCCCCC1` the “hERG current change (%, negative = inhibition) at 10uM” value was 0.909%. `Clc1nccnc1N/N=C/c1ccc(Br)cc1` was tested, and the “hERG current change (%, negative = inhibition) at 10uM” value was -50.3%. `O=C(CCC1N=C2c3ccccc3N=C(SCc3ccccc3Cl)N2C1=O)NCc1ccco1` (stereo not shown) was tested, and the “hERG current change (%, negative = inhibition) at 10uM” value was -32.4%. `CC1CN(CCCCSc2ccccc2)CC(C)O1.Cl` (stereo not shown) was tested, and the “hERG current change (%, negative = inhibition) at 10uM” value was -8.71%. For `Cc1ccc(S(=O)(=O)N2CCN(CC(=O)N/N=C\c3ccc(O)c(O)c3)CC2)cc1`, the “hERG current change (%, negative = inhibition) at 10uM” value was -8.76%. `COc1cc(OC)c(C(=O)OCC(=O)c2cc(C)n(CC3CCCO3)c2C)cc1OC` (stereo not shown) was tested, and the “hERG current change (%, negative = inhibition) at 10uM” value was 13.3%. For `CCCCCNC(=O)c1ccc2c(c1)ncn2-c1ccc(OC)cc1`, the “hERG current change (%, negative = inhibition) at 10uM” value was -64%. In the case of `COc1cc(CN2CCC(C)CC2)ccc1OCc1ccccc1.O=C(O)C(=O)O`, the “hERG current change (%, negative = inhibition) at 10uM” value is reported as -52.9%. For `COc1ccc(NC(=O)CSc2nc3c([nH]c4ccccc43)c(=O)n2C)cc1`, the “hERG current change (%, negative = inhibition) at 10uM” value was 0.41%. `CN(CCc1ccccn1)Cc1ccc(Cl)cc1` was tested, and the “hERG current change (%, negative = inhibition) at 10uM” value was -53.7%. `O=C(CN1CCC(NC(=O)c2ccccc2)CC1)NCc1ccccc1F` was tested, and the “hERG current change (%, negative = inhibition) at 10uM” value was -20.6%. In the case of `OCC1(CCOc2ccccc2)CCN(Cc2ccc(OC(F)F)cc2)CC1`, the “hERG current change (%, negative = inhibition) at 10uM” value is reported as -79%. In the case of `O=C(Nc1ccon1)C12CC3CC(C1)CC(n1cnc([N+](=O)[O-])n1)(C3)C2`, the “hERG current change (%, negative = inhibition) at 10uM” value is reported as -50.5%. `COc1ccc(CNC(=O)CN(C(=O)c2csnn2)c2ccc(F)cc2)cc1` was tested, and the “hERG current change (%, negative = inhibition) at 10uM” value was -5.15%. With `O=C(O)/C=C/c1cnc2ccccc2c1` the “hERG current change (%, negative = inhibition) at 10uM” value was 19.1%. In the case of `O=C(NC1CONC1=O)OCC(Cl)(Cl)Cl` (stereo not shown), the “hERG current change (%, negative = inhibition) at 10uM” value is reported as 8.91%. `COc1ccccc1CCC(=O)N(C)C1CCCN(Cc2ccccc2F)C1` (stereo not shown) was tested, and the “hERG current change (%, negative = inhibition) at 10uM” value was -28%. For `CCN(CC)S(=O)(=O)c1ccc(N2CCOCC2)c(NC(=O)c2cccc3ccccc23)c1`, the “hERG current change (%, negative = inhibition) at 10uM” value was 7.99%. For `CN1C(=O)C(C)(C)c2cc(S(=O)(=O)N3CCCC(C(=O)Nc4ccc(Cl)cc4)C3)ccc21` (stereo not shown), the “hERG current change (%, negative = inhibition) at 10uM” value was -9.27%. For `CCCCN(C(=O)c1ccc2c(c1)OCO2)c1c(N)n(CCCC)c(=O)[nH]c1=O`, the “hERG current change (%, negative = inhibition) at 10uM” value was 25.7%. In the case of `CC1CC(C)CN(CCOCCSc2ccccc2)C1.O=C(O)C(=O)O` (stereo not shown), the “hERG current change (%, negative = inhibition) at 10uM” value is reported as -45.1%. In the case of `Cc1nc([N+](=O)[O-])c(SCC(N)=O)n1Cc1ccccc1`, the “hERG current change (%, negative = inhibition) at 10uM” value is reported as 27.8%. With `O=S(=O)(/C=C/c1ccccc1)N1CCN(c2nc(-c3cccnc3)nc3ccccc23)CC1` the “hERG current change (%, negative = inhibition) at 10uM” value was -23.6%. `O=C(C[n+]1ccc(-c2nnc3n2CCC3)cc1)c1ccc(Cl)c(Cl)c1.[Br-]` was tested, and the “hERG current change (%, negative = inhibition) at 10uM” value was -14%. For `Cc1c(C(=O)NCc2ccccc2)cnn1-c1ccccc1`, the “hERG current change (%, negative = inhibition) at 10uM” value was -2.6%. `C/C(=N\NC(=O)c1c[nH]c2ccccc12)c1ccc2c(c1)OCO2` was tested, and the “hERG current change (%, negative = inhibition) at 10uM” value was 1.64%. With `CCCCc1c(O)c2ccccc2[nH]c1=O` the “hERG current change (%, negative = inhibition) at 10uM” value was 0.685%. In the case of `Nc1c(C(=O)NCC2CCCO2)c2nc3ccccc3nc2n1Cc1ccco1` (stereo not shown), the “hERG current change (%, negative = inhibition) at 10uM” value is reported as 10.5%. `Cc1ccccc1CN1CCC(n2nccc2NC(=O)c2ccc3c(c2)OCO3)CC1` was tested, and the “hERG current change (%, negative = inhibition) at 10uM” value was -9.06%. With `O=C(c1cccs1)C1CN2CCC1CC2` (stereo not shown) the “hERG current change (%, negative = inhibition) at 10uM” value was -4.77%. `Cc1cc(NC(=O)C2CCCN2C(=O)Nc2cccc(Cl)c2)ccc1-n1cnnn1` (stereo not shown) was tested, and the “hERG current change (%, negative = inhibition) at 10uM” value was -48.3%. In the case of `NC(CO)(CO)CO.O=C(c1ccccc1)c1ccc2n1CCC2C(=O)O` (stereo not shown), the “hERG current change (%, negative = inhibition) at 10uM” value is reported as -3.5%. `CC1CCc2nc(NC(=O)CN3CCOCC3)sc2C1` (stereo not shown) was tested, and the “hERG current change (%, negative = inhibition) at 10uM” value was -4.5%. For `O=[N+]([O-])c1ccc(N2CCN(C(=S)Nc3cccc(F)c3)CC2)cc1`, the “hERG current change (%, negative = inhibition) at 10uM” value was -52%. For `CCN1CCN(C(=S)c2ccc([N+](=O)[O-])cc2)CC1`, the “hERG current change (%, negative = inhibition) at 10uM” value was -36.9%. `Cc1ccc(CN2C(=O)CCC2C(=O)NCc2ccc3c(c2)OCO3)cc1` (stereo not shown) was tested, and the “hERG current change (%, negative = inhibition) at 10uM” value was -17.4%. In the case of `COc1ccc2c(COC(=O)CNS(=O)(=O)c3ccc(C)c(C)c3)cc(=O)oc2c1`, the “hERG current change (%, negative = inhibition) at 10uM” value is reported as -57.7%. With `Cc1ccc(S(=O)(=O)N2CCN(C(=O)CSc3ccccn3)CC2)c(C)c1` the “hERG current change (%, negative = inhibition) at 10uM” value was -26.5%. In the case of `COc1cccc(NC(=O)Cc2ccccc2)c1`, the “hERG current change (%, negative = inhibition) at 10uM” value is reported as -3.98%. In the case of `COc1ccc(C2CC(=O)C=C(NCCC(C)C)C2)cc1` (stereo not shown), the “hERG current change (%, negative = inhibition) at 10uM” value is reported as -73.2%. With `COc1ccccc1N1CCN(C(=O)CN2C(=O)c3cccc4cccc(c34)C2=O)CC1` the “hERG current change (%, negative = inhibition) at 10uM” value was 16.9%. With `CCC(C)c1ccc(OCC(=O)O)cc1` (stereo not shown) the “hERG current change (%, negative = inhibition) at 10uM” value was 11.5%. For `Cc1ccc(-n2c(=O)c3c4c(sc3n(Cc3cc(=O)n5ccccc5n3)c2=O)CCC4)cc1C`, the “hERG current change (%, negative = inhibition) at 10uM” value was -69.1%. In the case of `Cc1ccc(-c2csc(NC(CO)c3nc4ccccc4n3CCOCCO)n2)cc1` (stereo not shown), the “hERG current change (%, negative = inhibition) at 10uM” value is reported as -47.3%. With `CCCCNCCOCCOc1ccc(Cl)cc1Br.O=C(O)C(=O)O` the “hERG current change (%, negative = inhibition) at 10uM” value was -57.9%. With `O=c1[nH]c(O)c(/C=C2\C=Nc3ccccc32)[nH]1` the “hERG current change (%, negative = inhibition) at 10uM” value was 20.9%. With `O=C1C=C(NCc2ccc3c(c2)OCO3)CC(c2ccccc2)C1` (stereo not shown) the “hERG current change (%, negative = inhibition) at 10uM” value was -76.9%. With `Cc1cc(C)c(C#N)c(SCc2nnc(-c3ccccc3)o2)n1` the “hERG current change (%, negative = inhibition) at 10uM” value was -0.532%. With `CC(C)n1c(NCc2cccs2)nc2ccccc21` the “hERG current change (%, negative = inhibition) at 10uM” value was -12.6%.
